In the supplement of paper PMC6897291:

Key:
U-2932 [1] = assay: growth inhibition by drug alone (1 - RLU/untreated control) (fraction); higher = stronger inhibition; settings: 177Lu-lilotomab satetraxetan 0 ug/ml
Method in brief: (§1)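 Plates pre-printed with the Selleck Cambridge Cancer Compound library at 10/100 nM (RIVA) or 10/1,000 nM (U-2932) received 3,000 cells/well. These cells had been washed after 18 h untreated or with a radiolabelled anti-CD37 antibody conjugate (~600 MBq/mg; 0.5 µg/ml RIVA, 1 µg/ml U-2932). Growth inhibition was obtained from RealTime-Glo luminescence in relation to untreated no-drug wells. Each daily read from day 3, taken after 1 h at 37°C, was converted as 1 − RLU/mean of 48 such wells per plate.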

RIVA [2] = assay: as above; settings: 177Lu-lilotomab satetraxetan 0 ug/ml
Method in brief: as §1

U-2932 [3] = assay: growth inhibition by drug plus 177Lu-lilotomab satetraxetan (1 - RLU/untreated control) (fraction); higher = stronger inhibition; settings: 177Lu-lilotomab satetraxetan 1 ug/ml
Method in brief: as §1

RIVA [4] = assay: as above; settings: 177Lu-lilotomab satetraxetan 0.5 ug/ml
Method in brief: as §1

Row | Structure (SMILES) | growth inhibition by drug alone (U-2932 [1]; 10 nM, time (day): 3) | growth inhibition by drug alone (U-2932 [1]; 10 nM, time (day): 4) | growth inhibition by drug alone (U-2932 [1]; 10 nM, time (day): 5) | growth inhibition by drug alone (U-2932 [1]; 10 nM, time (day): 6) | growth inhibition by drug alone (U-2932 [1]; 1000 nM, time (day): 3) | growth inhibition by drug alone (U-2932 [1]; 1000 nM, time (day): 4) | growth inhibition by drug alone (U-2932 [1]; 1000 nM, time (day): 5) | growth inhibition by drug alone (U-2932 [1]; 1000 nM, time (day): 6) | growth inhibition by drug alone (RIVA [2]; 10 nM, time (day): 3) | growth inhibition by drug alone (RIVA [2]; 10 nM, time (day): 4) | growth inhibition by drug alone (RIVA [2]; 10 nM, time (day): 5) | growth inhibition by drug alone (RIVA [2]; 10 nM, time (day): 6) | growth inhibition by drug alone (RIVA [2]; 100 nM, time (day): 3) | growth inhibition by drug alone (RIVA [2]; 100 nM, time (day): 4) | growth inhibition by drug alone (RIVA [2]; 100 nM, time (day): 5) | growth inhibition by drug alone (RIVA [2]; 100 nM, time (day): 6) | growth inhibition by drug plus 177Lu-lilotomab satetraxetan (U-2932 [3]; 10 nM, time (day): 3) | growth inhibition by drug plus 177Lu-lilotomab satetraxetan (U-2932 [3]; 10 nM, time (day): 4) | growth inhibition by drug plus 177Lu-lilotomab satetraxetan (U-2932 [3]; 10 nM, time (day): 5) | growth inhibition by drug plus 177Lu-lilotomab satetraxetan (U-2932 [3]; 10 nM, time (day): 6) | growth inhibition by drug plus 177Lu-lilotomab satetraxetan (U-2932 [3]; 1000 nM, time (day): 3) | growth inhibition by drug plus 177Lu-lilotomab satetraxetan (U-2932 [3]; 1000 nM, time (day): 4) | growth inhibition by drug plus 177Lu-lilotomab satetraxetan (U-2932 [3]; 1000 nM, time (day): 5) | growth inhibition by drug plus 177Lu-lilotomab satetraxetan (U-2932 [3]; 1000 nM, time (day): 6) | growth inhibition by drug plus 177Lu-lilotomab satetraxetan (RIVA [4]; 10 nM, time (day): 3) | growth inhibition by drug plus 177Lu-lilotomab satetraxetan (RIVA [4]; 10 nM, time (day): 4) | growth inhibition by drug plus 177Lu-lilotomab satetraxetan (RIVA [4]; 10 nM, time (day): 5) | growth inhibition by drug plus 177Lu-lilotomab satetraxetan (RIVA [4]; 10 nM, time (day): 6) | growth inhibition by drug plus 177Lu-lilotomab satetraxetan (RIVA [4]; 100 nM, time (day): 3) | growth inhibition by drug plus 177Lu-lilotomab satetraxetan (RIVA [4]; 100 nM, time (day): 4) | growth inhibition by drug plus 177Lu-lilotomab satetraxetan (RIVA [4]; 100 nM, time (day): 5) | growth inhibition by drug plus 177Lu-lilotomab satetraxetan (RIVA [4]; 100 nM, time (day): 6)
1 | CCCCCOC(=O)Nc1nc(=O)n([C@@H]2O[C@H](C)[C@@H](O)[C@H]2O)cc1F [Capecitabine (Xeloda)] | -0.0672 | -0.0894 | -0.0926 | -0.0992 | -0.0819 | -0.0438 | -0.0714 | 0.0681 | -0.345 | -0.321 | -0.354 | -0.36 | -0.381 | -0.792 | -0.367 | -0.436 | -0.101 | -0.0507 | 0.0153 | 0.0328 | -0.139 | -0.0798 | -0.0339 | 0.114 | 0.468 | 0.533 | 0.549 | 0.549 | 0.378 | 0.466 | 0.465 | 0.483
2 | COc1ccc(S(=O)(=O)Nc2cccnc2Nc2ccc(O)cc2)cc1 | 0.0231 | -0.0101 | -0.0159 | 0.0329 | 0.889 | 0.918 | 0.932 | 0.948 | -0.0856 | -0.157 | -0.215 | -0.37 | -0.353 | -0.364 | -0.406 | -0.581 | -0.0595 | 0.0116 | 0.0522 | 0.105 | 0.896 | 0.923 | 0.934 | 0.956 | 0.454 | 0.511 | 0.525 | 0.533 | 0.416 | 0.502 | 0.51 | 0.5
